“And” between values parts separate entries of the source, which are not always exact repeats. Identical values can stand only once. Compounds without any hit were thinned out: in the full panel of roughly 79,000, 15% have a hit. Values without a mark were called inactive. The source made the active and inactive calls. No stated cut-off is given here; in the data, active means growth inhibition above about 70%; inactive means the rest.

The values below come from PubChem BioAssay (NCI).

The nature of test [1]: NCI Yeast Anticancer Drug Screen. Data for the rad50 strain (AID 155).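 Further: 0% = growth of vehicle-only cultures of the same strain.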 To be noted: S. cerevisiae rad50 strain growth inhibition, active compounds read high; at 50.0 µM unless noted. A digest of the protocol:
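A DNA repair-deficient yeast mutant serves as the test organism; compound-induced growth inhibition is calculated against vehicle-treated cells.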

The nature of test [2]: NCI Yeast Anticancer Drug Screen. Data for the mec2-1 strain (AID 157). The following applies: S. cerevisiae mec2-1 strain, active compounds read high; at 50.0 µM unless noted. In short, it runs like this: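 Test agents were screened against the mec2-1 yeast strain, with defined DNA repair or cell cycle alteration. Growth was scored as inhibition against vehicle-only controls.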

The nature of test [3]: NCI Yeast Anticancer Drug Screen. Data for the sgs1 mgt1 strain (AID 161).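 Further: 0% = growth of cultures given vehicle only.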 The following applies: S. cerevisiae sgs1 mgt1 strain, active compounds read high; at 50.0 µM unless noted. A digest of the protocol:
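Read-out: growth inhibition vs vehicle controls. Cells: mutant yeast strain deficient in DNA damage repair.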

Test [4] can be described thus: NCI Yeast Anticancer Drug Screen. Data for the cln2 rad14 strain (AID 165).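 Further: 0% = growth equal to vehicle treated cultures.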 To be noted: S. cerevisiae cln2 rad14 strain, active compounds read high; at 50.0 µM unless noted. In short, it runs like this:
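Growth of compound-exposed yeast (cln2 rad14 genotype) measured and expressed as inhibition relative to vehicle.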

Test [5] is described as follows: NCI Yeast Anticancer Drug Screen. Data for the bub3 strain (AID 167). To be noted: S. cerevisiae bub3 mutant strain, active compounds read high; at 50.0 µM unless noted. A digest of the protocol: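 Inhibition values come from growth of compound-treated mutant yeast normalised to vehicle-treated controls.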
Test [6] in a line: NCI Yeast Anticancer Drug Screen. Data for the mlh1 rad18 strain (AID 175). To be noted: S. cerevisiae mlh1 rad18 strain growth inhibition, active compounds read high; at 50.0 µM unless noted. A digest of the protocol: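 In this whole-cell yeast screen, a strain with altered DNA damage repair is challenged with compound, and its growth is measured against matched vehicle-treated controls.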

Regarding `CCOC(=O)c1c(NS(=O)(=O)c2ccc(C)cc2)sc(C)c1-c1ccccc1`, the growth inhibition in test [1] is -21.4%; in test [2], -0.45%; in test [3], -6.2%; in test [4], 67.8%; in test [5] it was 6.85%; in test [6], -3.65%.
As to `CN(C)CC(O)(C(=O)c1ccccc1)c1ccccc1` (centres undefined), the growth inhibition was -4.35% in test [1]; -9.8% in test [2]; -13.5% in test [3]; -25.2% in test [4]; -19.6% in test [5]; -6.05% in test [6].
For `C[n+]1cn(-c2nc3ccccc3nc2[N-]S(=O)(=O)c2ccccc2)c2ccccc21`, the growth inhibition in test [1] is -0.2%; in test [2], -5.7%; in test [3] it was -13.2%; in test [4] it was -18.4%; in test [5], -20.1%; in test [6], -38.5%.
`Cc1ccc2c(c1)C(C(=O)N[C@@H]1C(=O)N3[C@@H]1SC(C)(C)[C@@H]3C(=O)O)OCCC2` (some centres undefined): the growth inhibition was -5.1% in test [1]; -12.3% in test [2]; 16.2% in test [3]; 2.45% in test [4]; 0.65% in test [5]; -68.4% in test [6].
For the compound `CC(C)(C)OC(=O)c1ccccc1C(=O)c1ccccc1`, the growth inhibition in test [1] was -0.4%; in test [2] it was -1.2%; in test [3], -4.8%; in test [4], 14.3%; in test [5], 9.05%; in test [6], -10.8%.
For `CC(C)NC(=O)OCc1c(COC(=O)NC(C)C)c(-c2ccccc2)n(C)c1-c1ccccc1`, the growth inhibition is 12.6% in test [1]; 2.05% in test [2]; 6.05% in test [3]; -5.7% in test [4]; 1.85% in test [5]; 32.8% in test [6].
Turning to `CCOc1ccccc1N=C(NC(=O)CC)SC`, the growth inhibition in test [1] was 39%; in test [2] it was 26.8%; in test [3], -7.15%; in test [4], 12.1%; in test [5], 32.3%; in test [6], 52%.
As to `CCOC(=O)C(=O)Nc1c(C)cccc1C(C)(C)C`, the growth inhibition in test [1] was -22.1%; in test [2], -30.4%; in test [3] it was -4.35%; in test [4], 3.55%; in test [5], -16.8%; in test [6], -7.05%.
As for `CCN(Cc1ccccc1)c1nnnn1-c1ccccc1`, the growth inhibition in test [1] was -2.5%; in test [2], -5.25%; in test [3], 8%; in test [4], 6.75%; in test [5], 12.1%; in test [6], -10.6%.
As for `Cc1ccc2nc(-c3ccc(F)cc3)cc(C(=O)O)c2c1`, the growth inhibition is 9.9% in test [1]; 2.05% in test [2]; 6.25% in test [3]; 17.9% in test [4]; 10.2% in test [5]; 26.1% in test [6].
As to `CCN(CC)CCn1c2ccccc2c(=O)c2c(OC)ccc(OC)c21`, the growth inhibition in test [1] is 54.4%; in test [2], 8.05%; in test [3] it was 15.8%; in test [4], 16.6%; in test [5], 16.8%; in test [6] it was 50.9%.
On to `CCN1CCN(c2nc3ccccc3c3c2CCOc2ccccc2-3)CC1`, for which the growth inhibition was -12.4% in test [1]; -16.9% in test [2]; -15.8% in test [3]; 19.1% in test [4]; 0.25% in test [5]; 6% in test [6].
With `C#CCOCC(CCl)OC(=O)Nc1ccccc1` (centres undefined), the growth inhibition was 14.7% in test [1]; 47.1% in test [2]; 11.6% in test [3]; 11.8% in test [4]; 14.7% in test [5]; 84.4% (active) in test [6].
Take `O=c1c(-c2ccccc2)c[nH]c2ccccc12`: the growth inhibition in test [1] is 26.7%; in test [2] it was 16.6%; in test [3], 20.9%; in test [4], 8.45%; in test [5] it was -10.9%; in test [6] it was 44.5%.
As to `C/C(=N\N/C=N/S(=O)(=O)c1ccccc1)c1ccccc1`, the growth inhibition was -12.2% in test [1]; 4.55% in test [2]; -6.35% in test [3]; 5.6% in test [4]; 0.55% in test [5]; -1.55% in test [6].
As to `CC1C2=C(CC(C)(C)CC2=O)NC2=C1C(=O)CC(C)(C)C2`, the growth inhibition was -7.3% in test [1]; -26.1% in test [2]; -8.55% in test [3]; -9.85% in test [4]; -7.4% in test [5]; -3.4% in test [6].
In the case of `c1ccc2nc3c(cc2c1)c1c(c2ccccc23)CCCC1`, the growth inhibition was 11.2% in test [1]; -10.5% in test [2]; 20.4% in test [3]; -25.4% in test [4]; -14.6% in test [5]; 22.9% in test [6].
Take `COc1cc(C(=O)N2CCOC23CCN(Cc2ccccc2)CC3)cc(OC)c1OC`: the growth inhibition was -1.5% in test [1]; -30.6% in test [2]; -7.8% in test [3]; 13.2% in test [4]; -6.9% in test [5]; 2.7% in test [6].
Regarding `Cc1ccc(C=NC23CC4CC(CC(C4)C2)C3)cc1`, the growth inhibition in test [1] is -3.3%; in test [2] it was -28.6%; in test [3], -24.2%; in test [4], -24.9%; in test [5], -35.9%; in test [6], -20.4%.
As to `O=c1oc2ccccc2c(O)c1Cc1ccccc1Cc1c(O)c2ccccc2oc1=O`, the growth inhibition is 4.4% in test [1]; 4.65% in test [2]; -13.2% in test [3]; 10.9% in test [4]; -19.9% in test [5]; 65% in test [6].
Take `O=C(O)CCc1[nH]c(I)nc1I`: the growth inhibition in test [1] is 17.1%; in test [2] it was 14.3%; in test [3], 5.3%; in test [4], -0.7%; in test [5], -7.45%; in test [6], 29.5%.
For `C=C(Br)CNC(=O)CCC(=O)NCC(=C)Br`, the growth inhibition in test [1] was -27.5%; in test [2] it was -11.8%; in test [3], -3.35%; in test [4], -5.9%; in test [5], -21.4%; in test [6], -57.7%.
`O=c1/c(=C/c2ccccc2[N+](=O)[O-])sc2nc3ccccc3n12`: the growth inhibition is -16.6% in test [1]; -21.4% in test [2]; -25.9% in test [3]; -12.7% in test [4]; -21.9% in test [5]; -47.2% in test [6].
Take `CCCCOC(=O)CC(O)C(=O)OCCCC` (centres undefined): the growth inhibition in test [1] is 39.1%; in test [2], -4.45%; in test [3] it was -17.5%; in test [4], -61.2%; in test [5], -29.9%; in test [6] it was -11%.
Regarding `Cc1ccc(S(=O)(=O)N(CC(=O)c2ccccc2)c2ccc(Br)cc2)cc1`, the growth inhibition in test [1] was 22.9%; in test [2], 6.6%; in test [3], 26.1%; in test [4] it was 4.9%; in test [5], 2.05%; in test [6], 16.1%.
As for `O=C(O)Cc1ccc(-c2cn3c(n2)sc2ccccc23)cc1`, the growth inhibition in test [1] is 58.1%; in test [2], 22.3%; in test [3], 0.05%; in test [4], 5.45%; in test [5], 24.8%; in test [6], 16.4%.
For `c1ccc(N=C(Nc2ccccn2)Nc2ccccn2)nc1`, the growth inhibition in test [1] was 5.15%; in test [2], -7.2%; in test [3] it was 1.1%; in test [4] it was -34%; in test [5] it was -14.7%; in test [6] it was -25.1%.
For `Clc1ccccc1NN(Cc1ccncc1)c1ccccc1Cl`, the growth inhibition in test [1] is 55.6%; in test [2] it was 23.1%; in test [3], 23.7%; in test [4], 26.9%; in test [5] it was 34.1%; in test [6], 53.1%.
For `CN(C)CC1CCCCCC(CN(C)C)C1=O` (centres undefined), the growth inhibition in test [1] was -17.9% and 38%; in test [2] it was 8.3% and 2.75%; in test [3], -1.85% and 25.9%; in test [4], 0.45% and -28.4%; in test [5], -10.4% and -1.65%; in test [6], 16.8% and 12.9%.
As to `Cc1c(NC(=S)NC(=O)c2ccc([N+](=O)[O-])cc2)c(=O)n(-c2ccccc2)n1C`, the growth inhibition was 19.6% in test [1]; 5.7% in test [2]; 16.2% in test [3]; 17.9% in test [4]; 32.9% in test [5]; 18.6% in test [6].
`CN(C(=O)Cc1ccccc1)n1cn[n+](CC(=O)OC(C)(C)C)c1`: the growth inhibition in test [1] is -3.65%; in test [2], -13.6%; in test [3] it was -12.4%; in test [4] it was -8.35%; in test [5], -24.6%; in test [6] it was -23.6%.
Consider `CCCCCC(Br)C(Br)CC(Br)C(Br)CC(Br)C(Br)CCCCC(=O)O` (centres undefined), for which the growth inhibition is 11.2% in test [1]; -5.8% in test [2]; 9.6% in test [3]; -31.9% in test [4]; -0.7% in test [5]; 22.6% in test [6].
With `CCN(CC)CCCC(C)Nc1ncnc2ccccc12` (centres undefined), the growth inhibition in test [1] is 2.2%; in test [2], 8.95%; in test [3], 23.1%; in test [4] it was 15.6%; in test [5] it was -7.3%; in test [6] it was -2.25%.
As for `NC(CSS(=O)(=O)O)=NCCCOCc1ccccc1`, the growth inhibition was 15.4% in test [1]; 7% in test [2]; 12.3% in test [3]; 10% in test [4]; 18.6% in test [5]; -7.2% in test [6].
For `O=c1[nH]c(=O)c2cc(Cl)ccc2[nH]1`, the growth inhibition in test [1] is 3.2%; in test [2], 6.75%; in test [3], -2.75%; in test [4], -37%; in test [5], 4.75%; in test [6] it was 0.65%.
With `CCc1ccc(O)cc1O`, the growth inhibition in test [1] was -18.4%; in test [2] it was -12.9%; in test [3], -43.1%; in test [4], 10.7%; in test [5], -30.6%; in test [6], -4.6%.
Take `COc1ccccc1N=Nc1c(O)n(-c2ccccc2OC)c(=S)n(-c2ccccc2)c1=O`: the growth inhibition in test [1] was 40.8%; in test [2], -3.45%; in test [3], 31.9%; in test [4], -13.4%; in test [5], -2.5%; in test [6] it was 16.9%.
With `Cc1cc(C)c([N+](=O)[O-])cc1N`, the growth inhibition in test [1] is 20.9%; in test [2], 15.1%; in test [3], 26.6%; in test [4], 13.5%; in test [5], 22.8%; in test [6] it was 19.6%.
Consider `Cc1cc(=O)[nH]c(N/N=C/C=C/c2ccccc2)n1`, for which the growth inhibition in test [1] was -35.4%; in test [2], -25.7%; in test [3] it was -17.1%; in test [4], -15.8%; in test [5] it was -15.8%; in test [6] it was -25.9%.
